Experimental data published in PubChem BioAssay (NCATS).
“And” between values parts separate entries of the source, which are not always exact repeats. Equal entries are not always repeated. Records with an inconclusive call do not appear. A structure can be active in one record and inactive in another. The source made the active and inactive calls. Calls follow the shape of the dose curve; as a rule, active = well fitted cell-killing curve with a large enough effect; inconclusive = small, poorly fitted or top-dose-only effect, or effect the other way; inactive = no such curve, though single readings can be large or run the other way.

Columns and labels:
[1] = Quantitative High-Throughput drug screen in 47 multiple myeloma cell lines against the NCATS MIPE library collection: OCIMY1_PLB cell viability assay (AID 1918979); settings: OCI-MY1 myeloma viability, CellTiter-Glo ATP, 48 h; series mostly up to 45.8 µM; also: nearly all actives have a fitted effect of over 35% in size
Procedure, shortened: (§1)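 Myeloma cells (500/well) treated with MIPE 4.0 compounds for 48 h at 37 °C, 5% CO2. Viability read as ATP via CellTiter-Glo luminescence after 5 min at RT; DMSO-only wells = 100%, media-only = 0% viability.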

[2] = Quantitative High-Throughput drug screen in 47 multiple myeloma cell lines against the NCATS MIPE library collection: MM1S_ATCC cell viability assay (AID 1918980); settings: MM1S myeloma viability, CellTiter-Glo ATP luminescence, 48 h; series mostly up to 45.8 µM; also: nearly all actives have a fitted effect of over 45% in size
Procedure, shortened: as §1

[3] = Quantitative High-Throughput drug screen in 47 multiple myeloma cell lines against the NCATS MIPE library collection: MM1R_ATCC cell viability assay (AID 1918981); settings: MM1R multiple myeloma cells, CellTiter-Glo viability, 48 h; series mostly up to 45.8 µM; also: nearly all actives have a fitted effect of over 35% in size
Procedure, shortened: as §1

[4] = Quantitative High-Throughput drug screen in 47 multiple myeloma cell lines against the NCATS MIPE library collection: LP1_DSMZ cell viability assay (AID 1918982); settings: LP1 myeloma viability, CellTiter-Glo ATP luminescence, 48 h; series mostly up to 45.8 µM; also: nearly all actives have a fitted effect of over 35% in size
Procedure, shortened: as §1

[5] = Quantitative High-Throughput drug screen in 47 multiple myeloma cell lines against the NCATS MIPE library collection: KMS28PE_JCRB cell viability assay (AID 1918983); settings: KMS28PE multiple myeloma viability, CellTiter-Glo ATP, 48 h; series mostly up to 45.8 µM; also: nearly all actives have a fitted effect of over 35% in size
Procedure, shortened: as §1

[6] = Quantitative High-Throughput drug screen in 47 multiple myeloma cell lines against the NCATS MIPE library collection: KMS34_JCRB cell viability assay (AID 1918985); settings: KMS34 myeloma viability, CellTiter-Glo ATP luminescence, 48 h; series mostly up to 45.8 µM; also: nearly all actives have a fitted effect of over 40% in size
Procedure, shortened: as §1

[7] = Quantitative High-Throughput drug screen in 47 multiple myeloma cell lines against the NCATS MIPE library collection: OCIMY5_PLB cell viability assay (AID 1918988); settings: OCI-MY5 myeloma viability, ATP luminescence, 48 h; series mostly up to 45.8 µM; also: nearly all actives have a fitted effect of over 65% in size
Procedure, shortened: as §1

[8] = Quantitative High-Throughput drug screen in 47 multiple myeloma cell lines against the NCATS MIPE library collection: OPM1_PLB cell viability assay (AID 1918989); settings: CellTiter-Glo, 48 h; series mostly up to 45.8 µM; also: nearly all actives have a fitted effect of over 40% in size
Procedure, shortened: as §1

[9] = Quantitative High-Throughput drug screen in 47 multiple myeloma cell lines against the NCATS MIPE library collection: OCIMY7_PLB cell viability assay (AID 1918987); settings: OCI-MY7 myeloma viability, CellTiter-Glo ATP, 48 h; series mostly up to 45.8 µM; also: nearly all actives have a fitted effect of over 65% in size
Procedure, shortened: as §1

[10] = Quantitative High-Throughput drug screen in 47 multiple myeloma cell lines against the NCATS MIPE library collection: L363_DSMZ cell viability assay (AID 1918984); settings: L363 myeloma viability, CellTiter-Glo ATP luminescence, 48 h; series mostly up to 45.8 µM; also: nearly all actives have a fitted effect of over 40% in size
Procedure, shortened: as §1

Measured: Potency
Potency is read from the fitted curve at half-maximal effect.

Oc1ccc(C2CNCCc3c2cc(O)c(O)c3Cl)cc1 (stereo not drawn)
active: [2] 3.32 µM | [6] 14.8 µM | [7] 16.6 µM
not listed: [9] | [10]
inactive: all other assays above

N[C@@H]1CONC1=O
not listed: [5] | [9] | [10]
inactive: all other assays above

CC1(C)Cc2c(-c3ccccc3)c(-c3ccc(Cl)cc3)c(CC(=O)O)n2C1
active: [1] 23.5 µM | [2] 26.4 µM

COc1ccc(CC2=NN3C([C@@H](CCc4ccccc4)[C@@H](C)O)=NC(C)C3C(=O)N2)cc1OC (stereo partly drawn)
active: [8] 2.64 µM
not listed: [3] | [10]
inactive: all other assays above

NC[C@H](O)c1ccc(O)c(O)c1
inactive: [1] | [4] | [6]
active: [2] 23.5 µM | [3] 5.9 µM | [5] 18.7 µM | [7] 1.32 µM

Cc1n[nH]c(C)c1Cc1sc2c(c1C(=O)N1C[C@H](O)CO1)c(=O)n(C)c(=O)n2CC(C)C
active: [2] 11.8 µM | [5] 16.6 µM
inactive: [1] | [3] | [10] | [6]

Cc1cc([C@@H](C)Nc2ccccc2C(=O)O)c2nc(N3CCOCC3)cc(=O)n2c1
active: [1] 8.55 µM | [2] 9.59 µM | [3] 27 µM | [6] 2.7 µM | [9] 2.15 µM | [7] 38.2 µM | [8] 17.1 µM

COc1ccc(C2=N[C@H](c3ccc(Cl)cc3)[C@H](c3ccc(Cl)cc3)N2C(=O)N2CCNC(=O)C2)c(OC(C)C)c1
inactive: [1] | [4] | [5]
active: [2] 2.09 µM | [3] 2.35 µM | [10] 0.059 µM | [9] 8.33 µM | [7] 18.7 µM

Cc1c(CCOc2ccc(C(=O)O)cc2)c2cc(Cl)ccc2n1C(c1ccccc1)c1ccccc1
active: [2] 9.35 µM | [3] 11.8 µM | [5] 23.5 µM
inactive: [1] | [9]

O=C(O)[C@@H](c1ccc(OCc2ccc3ccccc3n2)cc1)C1CCCC1
active: [9] 5.9 µM
not listed: [3] | [7]
inactive: all other assays above

CCC(=O)N[C@H]1CC[C@H](C(=O)N(C)c2ccc(-c3nc4ccccc4o3)cc2)C1
inactive: [1] | [6]
active: [2] 5.26 µM | [3] 3.72 µM | [5] 18.7 µM | [10] 16.6 µM | [9] 8.33 µM

CC(C=CC1=C(C)CCCC1(C)C)=CC=CC(C)=CC(=O)O
inactive and 9.35 µM (active): [5]
inactive: [1] | [4]
active: [2] 0.526 µM | [3] 14.8 µM | [9] 2.64 µM | [7] 14.8 µM | [8] 8.33 µM

NC(=O)c1ccc(I)c([N+](=O)[O-])c1
inactive: [1] | [4] | [5] | [6]
active: [2] 18.7 µM | [3] 23.5 µM | [8] 23.5 µM

COc1ccc(-c2c(-c3ccc(O)cc3O)n[nH]c2C)cc1
active: [3] 38.2 µM | [8] 30.3 µM
inactive: [1] | [2] | [5] | [6]

Cc1cc2c(C(C)C)c(O)c(O)c(C=O)c2c(O)c1-c1c(C)cc2c(C(C)C)c(O)c(O)c(C=O)c2c1O
active: [1] 14.8 µM | [2] 16.6 µM | [3] 13.2 µM | [4] 16.6 µM | [5] 18.7 µM | [6] 11.8 µM | [9] 8.33 µM | [7] 14.8 µM | [8] 10.5 µM

Cc1ccccc1C(C(=O)NC1CCCC1)N(C(=O)Cn1cnc2ccccc21)c1cccc(F)c1 (stereo not drawn)
active: [2] 18.7 µM | [4] 3.32 µM
inactive: [1] | [3] | [5]

CO[C@@H]1[C@H](N(C)C(=O)c2ccccc2)C[C@H]2O[C@]1(C)n1c3ccccc3c3c4c(c5c6ccccc6n2c5c31)C(=O)NC4
active: [1] 5.26 µM | [2] 4.69 µM | [3] 2.09 µM | [5] 5.26 µM | [6] 1.32 µM | [9] 0.235 µM | [7] 1.48 µM | [8] 1.18 µM

CCC(C)N(C)C(=O)c1cc2ccccc2c(-c2ccccc2Cl)n1 (stereo not drawn)
inactive: [1] | [3] | [4] | [5] | [8]
active: [2] 23.5 µM

CCn1c(-c2nonc2N)nc2c(C#CC(C)(C)O)ncc(OC[C@H]3CCCNC3)c21
active: [1] 4.18 µM | [2] 0.0264 µM | [3] 0.0418 µM | [5] 0.296 µM | [9] 8.33 µM | [8] 0.148 µM

NC(N)=NC(=O)c1nc(Cl)c(N)nc1N
inactive: [1] | [4]
active: [2] 20.9 µM

O=C(O)COCCN1CCN(C(c2ccccc2)c2ccc(Cl)cc2)CC1 (stereo not drawn)
inactive: [1] | [2] | [3] | [6] | [7]
active: [10] 0.296 µM

NNCCc1ccccc1
active: [2] 5.9 µM | [3] 6.62 µM | [5] 9.35 µM
inactive: [1] | [9] | [8]

Cc1ccnc(NS(=O)(=O)c2ccc(NC(=O)Nc3ccc(S(=O)(=O)Nc4nccc(C)n4)cc3)cc2)n1
inactive: [1] | [2] | [3] | [5] | [6]
active: [9] 23.5 µM | [8] 18.7 µM

O=C1[C@H](Cc2ccc(O)cc2)N2C(=O)CCN(C(=O)NCc3ccccc3)[C@H]2CN1Cc1cccc2ccccc12
active: [1] 16.6 µM | [2] 3.72 µM | [3] 3.32 µM | [5] 9.35 µM | [7] 4.18 µM | [8] 8.33 µM
inactive: [10]

Cc1ccc(NC(=O)c2cccc(C(C)(C)C#N)c2)cc1Nc1ccc2ncn(C)c(=O)c2c1
active: [1] 0.264 µM | [2] 6.62 µM | [3] 6.62 µM | [5] 11.8 µM | [9] 0.935 µM | [7] 16.6 µM | [8] 14.8 µM

CC(c1cc2ccccc2s1)N(O)C(N)=O (stereo not drawn)
inactive: [1] | [2] | [3] | [4] | [5] | [8]

COc1cc2nccc(Oc3ccc(NC(=O)NC4CC4)c(Cl)c3)c2cc1C(N)=O
active: [1] 20.9 µM | [2] 0.264 µM | [3] 1.18 µM | [4] 20.9 µM | [5] 13.2 µM | [6] 18.7 µM | [7] 3.32 µM | [8] 16.6 µM

Cc1cn[nH]c1
active: [1] 1.87 µM | [2] 0.332 µM | [3] 0.132 µM | [5] 0.0743 µM | [10] 0.469 µM | [6] 0.0662 µM | [7] 0.0093 µM | [8] 1.66 µM

NC(=O)c1ccc(-c2nc(-c3ccc4c(c3)OCO4)c(-c3ccccn3)[nH]2)cc1
inactive: [1] | [2]
active: [3] 7.43 µM | [6] 2.64 µM | [7] 9.35 µM

O=S(=O)(N=Cc1c(O)ccc2ccccc12)c1cccs1
active: [2] 0.0209 µM | [8] 7.43 µM
inactive: [1] | [3] | [4]

CN(C)c1ccc(Nc2nc(N)n(C(=O)c3c(F)cccc3F)n2)cc1
active: [2] 14.8 µM | [3] 18.7 µM | [4] 16.6 µM | [6] 2.35 µM | [9] 2.35 µM | [7] 11.8 µM | [8] 5.26 µM
inactive: [1]

CC(=O)Oc1ccccc1C(=O)O
active: [2] 5.26 µM | [3] 18.7 µM | [9] 5.26 µM | [7] 5.26 µM
not listed: [4]
inactive: all other assays above

CCCc1nc2c(C)cc(-c3nc4ccccc4n3C)cc2n1Cc1ccc(-c2ccccc2C(=O)O)cc1
active: [2] 26.4 µM
not listed: [7] | [9] | [10]
inactive: all other assays above

CCOc1cc(C=C2C(=O)N(c3ccccc3)N=C2C)cc(Cl)c1OCC(=O)OC
active: [2] 7.43 µM | [3] 23.5 µM | [5] 6.62 µM | [9] 3.72 µM | [8] 23.5 µM
inactive: [1] | [4]

Cc1cc(SCc2sc(-c3ccc(C(F)(F)F)cc3)nc2C)ccc1OCC(=O)O
inactive: [1] | [3] | [4] | [6]
active: [9] 20.9 µM | [7] 3.72 µM

Clc1ccc(Nc2nnc(Cc3ccncc3)c3ccccc23)cc1
inactive: [1]
active: [2] 18.7 µM | [4] 11.8 µM | [5] 20.9 µM | [9] 3.32 µM | [7] 6.62 µM

O=C(C1CC1)N1CC[C@@H](Cn2c(-c3ccc(-c4ccc5occc5c4)cc3)nc3cnccc32)C1
inactive: [1] | [2] | [5]
active: [4] 10.5 µM | [7] 4.18 µM

C[C@@H]1CN(Cc2ccc(F)cc2)[C@@H](C)CN1C(=O)c1cc2c(C(=O)C(=O)N(C)C)cn(C)c2cc1Cl
inactive: [1]
active: [2] 10.5 µM | [9] 14.8 µM | [8] 29.6 µM

CCCn1c(=O)c2[nH]c(C34CC5CC3C[C@@H](C5)C4)nc2n(CCC)c1=O
active: [3] 11.8 µM | [4] 11.8 µM | [5] 20.9 µM
inactive: [1] | [8]

Nc1nc2[nH]cc(CCc3ccc(C(=O)N[C@@H](CCC(=O)O)C(=O)O)cc3)c2c(=O)[nH]1
inactive: [1] | [3] | [4] | [5] | [9]
active: [8] 2.96 µM

O=c1ncn2nc(Sc3ccc(F)cc3F)ccc2c1-c1c(Cl)cccc1Cl
active: [3] 16.6 µM | [10] 18.7 µM | [9] 16.6 µM | [8] 16.6 µM
inactive: [1] | [5]

COc1c(Cl)cc2c([nH]c3cnccc32)c1NC(=O)c1cccnc1C
inactive: [1]
active: [3] 14.8 µM | [4] 7.43 µM | [10] 0.743 µM | [6] 3.32 µM | [9] 2.09 µM | [7] 9.35 µM | [8] 2.96 µM
